# Residue numbers refer to the chain shown, from its start.
# How the values were obtained:
# Experiment in all cases: PBM; 200 nM protein, PBS
# Conditions in all cases: dsDNA, one strand shown
# CRX [1] = target: CRX (Homo sapiens, UniProt O43186 26-111)
# VENTX [2] = target: T1, VENTX (Homo sapiens, UniProt O95231 78-163, R121Q)
# T1 sequence: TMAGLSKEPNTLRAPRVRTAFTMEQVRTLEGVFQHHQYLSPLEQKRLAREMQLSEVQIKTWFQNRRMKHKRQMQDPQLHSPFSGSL
# VENTX [3] = target: T2, VENTX (Homo sapiens, UniProt O95231 78-163, Y115F)
# T2 sequence: T1 sequence with Y38F, Q44R
# CRX [4] = target: CRX (Homo sapiens, UniProt O43186 26-111, E42D)
# PITX2 = PITX2 (Homo sapiens, UniProt Q99697 72-157)
# HOXA4 [5] = target: HOXA4 (Homo sapiens, UniProt Q00056 201-287, W262R)
# PRRX1 [6] = target: PRRX1 (Homo sapiens, UniProt P54821 80-166, F113S)
# HOXA4 [7] = target: HOXA4 (Homo sapiens, UniProt Q00056 201-287, R217L)
# HOXA4 [8] = target: HOXA4 (Homo sapiens, UniProt Q00056 201-287)
# CRX [9] = target: CRX (Homo sapiens, UniProt O43186 26-111, R41L)
# HOXA4 [10] = target: HOXA4 (Homo sapiens, UniProt Q00056 201-287, W262F)
# PRRX1 [11] = target: PRRX1 (Homo sapiens, UniProt P54821 80-166)
# VAX1 [12] = target: VAX1 (Homo sapiens, UniProt Q5SQQ9 86-172)
# VAX1 [13] = target: VAX1 (Homo sapiens, UniProt Q5SQQ9 86-172, T142I)
# VAX1 [14] = target: VAX1 (Homo sapiens, UniProt Q5SQQ9 86-172, K157R)
# SIX6 [15] = target: T3, SIX6 (Homo sapiens, UniProt O95475 114-200, L167I)
# T3 sequence: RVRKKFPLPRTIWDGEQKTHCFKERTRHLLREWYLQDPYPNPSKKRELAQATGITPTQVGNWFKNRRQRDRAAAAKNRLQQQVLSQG
# SIX6 [16] = target: T4, SIX6 (Homo sapiens, UniProt O95475 114-200, L143V)
# T4 sequence: T3 sequence with L30V, I54L
# SIX6 [17] = target: T5, SIX6 (Homo sapiens, UniProt O95475 114-200, H141N)
# T5 sequence: T3 sequence with H28N, I54L
# SIX6 [18] = target: T6, SIX6 (Homo sapiens, UniProt O95475 114-200, T165P)
# T6 sequence: T3 sequence with T52P, I54L
# SIX6 [19] = target: T7, SIX6 (Homo sapiens, UniProt O95475 114-200, L167M)
# T7 sequence: T3 sequence with I54M
# SIX6 [20] = target: T8, SIX6 (Homo sapiens, UniProt O95475 114-200, L143M)
# T8 sequence: T3 sequence with L30M, I54L
# SIX6 [21] = target: T9, SIX6 (Homo sapiens, UniProt O95475 114-200, L143I)
# T9 sequence: T3 sequence with L30I, I54L
# SIX6 [22] = target: T10, SIX6 (Homo sapiens, UniProt O95475 114-200, T165G)
# T10 sequence: T3 sequence with T52G, I54L
# SIX6 [23] = target: T11, SIX6 (Homo sapiens, UniProt O95475 114-200, T139Q)
# T11 sequence: T3 sequence with T26Q, I54L
# SIX6 [24] = target: T12, SIX6 (Homo sapiens, UniProt O95475 114-200, T165A)
# T12 sequence: T3 sequence with T52A, I54L
# SIX6 [25] = target: T13, SIX6 (Homo sapiens, UniProt O95475 114-200, L167V)
# T13 sequence: T3 sequence with I54V
# SIX6 [26] = target: T14, SIX6 (Homo sapiens, UniProt O95475 114-200)
# T14 sequence: T3 sequence with I54L
# SIX6 [27] = target: T15, SIX6 (Homo sapiens, UniProt O95475 114-200, T165I)
# T15 sequence: T3 sequence with T52I, I54L
# CRX (Homo sapiens, UniProt O43186 26-111, R41L), sequence (O43186 26-111 R41L): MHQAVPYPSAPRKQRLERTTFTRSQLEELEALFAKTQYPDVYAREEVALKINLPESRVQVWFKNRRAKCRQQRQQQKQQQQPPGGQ
# CRX (Homo sapiens, UniProt O43186 26-111, E42D), sequence (O43186 26-111 E42D): as the sequence (O43186 26-111 R41L) above, with L16R, E17D counted along it
# CRX (Homo sapiens, UniProt O43186 26-111), sequence (O43186 26-111): as the sequence (O43186 26-111 R41L) above, with L16R counted along it
# HOXA4 (Homo sapiens, UniProt Q00056 201-287), sequence (Q00056 201-287): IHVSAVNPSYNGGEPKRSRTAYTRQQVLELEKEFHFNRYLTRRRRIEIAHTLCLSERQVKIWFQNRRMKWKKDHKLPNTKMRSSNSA
# PRRX1 (Homo sapiens, UniProt P54821 80-166, F113S), sequence (P54821 80-166 F113S): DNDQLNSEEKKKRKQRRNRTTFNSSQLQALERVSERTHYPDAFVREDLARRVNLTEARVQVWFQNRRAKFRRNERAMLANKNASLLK
# HOXA4 (Homo sapiens, UniProt Q00056 201-287, W262F), sequence (Q00056 201-287 W262F): as the sequence (Q00056 201-287) above, with W62F counted along it
# PRRX1 (Homo sapiens, UniProt P54821 80-166), sequence (P54821 80-166): as the sequence (P54821 80-166 F113S) above, with S34F counted along it
# HOXA4 (Homo sapiens, UniProt Q00056 201-287, W262R), sequence (Q00056 201-287 W262R): as the sequence (Q00056 201-287) above, with W62R counted along it
# HOXA4 (Homo sapiens, UniProt Q00056 201-287, R217L), sequence (Q00056 201-287 R217L): as the sequence (Q00056 201-287) above, with R17L counted along it
# VAX1 (Homo sapiens, UniProt Q5SQQ9 86-172, T142I), sequence (Q5SQQ9 86-172 T142I): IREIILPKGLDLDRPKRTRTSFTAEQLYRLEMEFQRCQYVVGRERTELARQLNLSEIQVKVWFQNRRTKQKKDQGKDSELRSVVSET
# VAX1 (Homo sapiens, UniProt Q5SQQ9 86-172, K157R), sequence (Q5SQQ9 86-172 K157R): as the sequence (Q5SQQ9 86-172 T142I) above, with I57T, K72R counted along it
# VAX1 (Homo sapiens, UniProt Q5SQQ9 86-172), sequence (Q5SQQ9 86-172): as the sequence (Q5SQQ9 86-172 T142I) above, with I57T counted along it
sequence,measurement,setting,value
AATTCTGA,binding signal,CRX [1],"10 upbm affinity estimate (log intensity, higher = more binding, comparable within an allelic series)"
CAGATTAA,binding signal,CRX [1],"13.1 upbm affinity estimate (log intensity, higher = more binding, comparable within an allelic series)"
same,binding signal,VENTX [2],"10.7 upbm affinity estimate (log intensity, higher = more binding, comparable within an allelic series)"
same,binding signal,VENTX [3],"10.7 upbm affinity estimate (log intensity, higher = more binding, comparable within an allelic series)"
same,binding signal,CRX [4],"13.1 upbm affinity estimate (log intensity, higher = more binding, comparable within an allelic series)"
same,binding signal,PITX2,"12.5 upbm affinity estimate (log intensity, higher = more binding, comparable within an allelic series)"
CCCGTCCC,binding signal,CRX [1],"8.36 upbm affinity estimate (log intensity, higher = more binding, comparable within an allelic series)"
same,binding signal,HOXA4 [5],"9.79 upbm affinity estimate (log intensity, higher = more binding, comparable within an allelic series)"
same,binding signal,PRRX1 [6],"9.36 upbm affinity estimate (log intensity, higher = more binding, comparable within an allelic series)"
same,binding signal,HOXA4 [7],"9.77 upbm affinity estimate (log intensity, higher = more binding, comparable within an allelic series)"
same,binding signal,CRX [4],"8.37 upbm affinity estimate (log intensity, higher = more binding, comparable within an allelic series)"
same,binding signal,HOXA4 [8],"9.89 upbm affinity estimate (log intensity, higher = more binding, comparable within an allelic series)"
same,binding signal,CRX [9],"8.4 upbm affinity estimate (log intensity, higher = more binding, comparable within an allelic series)"
same,binding signal,HOXA4 [10],"9.95 upbm affinity estimate (log intensity, higher = more binding, comparable within an allelic series)"
same,binding signal,PRRX1 [11],"9.4 upbm affinity estimate (log intensity, higher = more binding, comparable within an allelic series)"
ACAGATTA,binding signal,CRX [1],"12.8 upbm affinity estimate (log intensity, higher = more binding, comparable within an allelic series)"
same,binding signal,VENTX [2],"10.5 upbm affinity estimate (log intensity, higher = more binding, comparable within an allelic series)"
same,binding signal,VENTX [3],"10.5 upbm affinity estimate (log intensity, higher = more binding, comparable within an allelic series)"
same,binding signal,CRX [4],"12.7 upbm affinity estimate (log intensity, higher = more binding, comparable within an allelic series)"
same,binding signal,VAX1 [12],"10 upbm affinity estimate (log intensity, higher = more binding, comparable within an allelic series)"
same,binding signal,VAX1 [13],"9.28 upbm affinity estimate (log intensity, higher = more binding, comparable within an allelic series)"
same,binding signal,CRX [9],"12.6 upbm affinity estimate (log intensity, higher = more binding, comparable within an allelic series)"
same,binding signal,VAX1 [14],"9.72 upbm affinity estimate (log intensity, higher = more binding, comparable within an allelic series)"
CCGTCGCC,binding signal,CRX [1],"8.18 upbm affinity estimate (log intensity, higher = more binding, comparable within an allelic series)"
same,binding signal,SIX6 [15],"8.85 upbm affinity estimate (log intensity, higher = more binding, comparable within an allelic series)"
same,binding signal,SIX6 [16],"8.91 upbm affinity estimate (log intensity, higher = more binding, comparable within an allelic series)"
same,binding signal,SIX6 [17],"8.81 upbm affinity estimate (log intensity, higher = more binding, comparable within an allelic series)"
same,binding signal,SIX6 [18],"9.06 upbm affinity estimate (log intensity, higher = more binding, comparable within an allelic series)"
same,binding signal,SIX6 [19],"8.97 upbm affinity estimate (log intensity, higher = more binding, comparable within an allelic series)"
same,binding signal,SIX6 [20],"8.82 upbm affinity estimate (log intensity, higher = more binding, comparable within an allelic series)"
same,binding signal,SIX6 [21],"8.94 upbm affinity estimate (log intensity, higher = more binding, comparable within an allelic series)"
same,binding signal,SIX6 [22],"8.89 upbm affinity estimate (log intensity, higher = more binding, comparable within an allelic series)"
same,binding signal,SIX6 [23],"9.02 upbm affinity estimate (log intensity, higher = more binding, comparable within an allelic series)"
same,binding signal,CRX [4],"8.26 upbm affinity estimate (log intensity, higher = more binding, comparable within an allelic series)"
same,binding signal,SIX6 [24],"8.74 upbm affinity estimate (log intensity, higher = more binding, comparable within an allelic series)"
same,binding signal,SIX6 [25],"8.83 upbm affinity estimate (log intensity, higher = more binding, comparable within an allelic series)"
same,binding signal,SIX6 [26],"8.87 upbm affinity estimate (log intensity, higher = more binding, comparable within an allelic series)"
same,binding signal,SIX6 [27],"8.79 upbm affinity estimate (log intensity, higher = more binding, comparable within an allelic series)"
same,binding signal,CRX [9],"8.24 upbm affinity estimate (log intensity, higher = more binding, comparable within an allelic series)"
GGGGCTCA,binding signal,CRX [1],"9.96 upbm affinity estimate (log intensity, higher = more binding, comparable within an allelic series)"
same,binding signal,HOXA4 [5],"9.76 upbm affinity estimate (log intensity, higher = more binding, comparable within an allelic series)"
same,binding signal,PRRX1 [6],"9.31 upbm affinity estimate (log intensity, higher = more binding, comparable within an allelic series)"
same,binding signal,HOXA4 [7],"9.78 upbm affinity estimate (log intensity, higher = more binding, comparable within an allelic series)"
same,binding signal,CRX [4],"9.8 upbm affinity estimate (log intensity, higher = more binding, comparable within an allelic series)"
same,binding signal,HOXA4 [8],"9.76 upbm affinity estimate (log intensity, higher = more binding, comparable within an allelic series)"
same,binding signal,HOXA4 [10],"9.78 upbm affinity estimate (log intensity, higher = more binding, comparable within an allelic series)"
same,binding signal,PRRX1 [11],"9.52 upbm affinity estimate (log intensity, higher = more binding, comparable within an allelic series)"
